Reference: PubChem BioAssay AID588676 (Johns Hopkins Ion Channel Center, 2011)
The whole screen tested about 310,000 compounds, of which about 3,900 (1.3%) were called active.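 The calls were made as follows: active = calcium-response B-score plate-corrected more than 3 library SD below zero, starting fluorescence within 5 deviations, no agonist response on first addition; inactive = the rest.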 The entries come from a sample that favours actives as a whole.

These compounds were tested against Mas-related G-protein coupled receptor member X1 (Homo sapiens) (UniProt Q96LB2) (assay: blockade of BAM8-22-evoked MrgX1 calcium response – HEK293 cells, Fluo-4 calcium flux, primary screen (AID 588676;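 as to B-score: peak minus trough fluorescence over baseline after final BAM8-22 challenge near maximal dose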)). Details: Fluo-4, BAM8-22 antagonism, at 10 µM; active compounds read low.
Mas-related G-protein coupled receptor member X1 (Homo sapiens), sequence (Q96LB2 whole entry, looked up): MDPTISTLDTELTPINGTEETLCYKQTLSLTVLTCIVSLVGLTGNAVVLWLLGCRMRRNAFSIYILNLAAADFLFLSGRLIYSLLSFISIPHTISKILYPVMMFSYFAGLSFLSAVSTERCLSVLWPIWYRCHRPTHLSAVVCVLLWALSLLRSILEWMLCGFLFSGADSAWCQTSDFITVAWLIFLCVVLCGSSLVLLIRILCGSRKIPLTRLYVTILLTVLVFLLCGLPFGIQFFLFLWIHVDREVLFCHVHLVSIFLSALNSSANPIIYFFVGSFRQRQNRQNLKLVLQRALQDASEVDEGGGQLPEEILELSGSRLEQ

Structure (SMILES)	B-score
CCOC(=O)c1ccc(NC(=O)c2cccnc2)cc1	inactive
O=[N+]([O-])c1ccc2c(c1)Nc1nc3ccccc3nc1N2	-4.67 (active)
COc1ccc(-c2cc(C(F)(F)F)nc(SCCC(=O)NCc3ccco3)n2)cc1	inactive
CCCCOC(=O)CNc1nnc(SCC(=O)OCC)[nH]c1=O	-10.5 (active)
Cc1c(CC(=O)NCC(=O)NCC(=O)O)c(=O)oc2cc3oc4c(c3cc12)CCCC4	inactive
O=c1cc(CSc2ccccn2)nc(N2CCN(c3ccccc3)CC2)[nH]1	-4.82 (active)
CC(C)(C)c1ccc(/C=C2\Oc3c(ccc(O)c3CN3CCN(CCO)CC3)C2=O)cc1	inactive
Cc1cc(=O)n2c3c(cccc13)CCC2	inactive
Cc1cc(C)cc(NC(=S)NCc2ccc(F)cc2)c1	inactive
COc1ccc(-n2nc3c(N4CCC(C(=O)NCc5ccccc5)CC4)nnc(C)c3c2C)cc1	inactive
Cc1ccccc1NC(=O)Cn1cc(C(=O)C2CC2)c2ccccc21	inactive
COc1ccccc1Oc1nc(-c2cccnc2)nc2ccccc12	-5.1 (active)
CN(c1ccccc1)S(=O)(=O)c1ccc(Cl)c(C(=O)OCC(=O)N2CCOCC2)c1	inactive
Cc1ccc(C)c(S(=O)(=O)N2CCCOC2CNC(=O)C(=O)NC2CCCCC2)c1 (centres undefined)	inactive
CCCCCc1nnc(NC(=O)c2ccc(=O)n(C)n2)s1	inactive
Cc1ccn2c(=O)nc(SCC(=O)NCc3ccc(F)cc3)nc2c1	inactive
CN1C(C(=O)NCC2CC2)CC2Cn3c(nc4ccccc43)C21 (centres undefined)	inactive
O=[N+]([O-])c1cccc(S(=O)(=O)NCc2ccccn2)c1	inactive
O=C(COc1ccc(-n2cnnn2)cc1)Nc1ccccc1Cl	inactive
COc1ccc(CNC(=O)CSc2n[nH]c(N)n2)cc1OC	inactive
Cc1ccc(-c2cn(S(=O)(=O)c3cccc([N+](=O)[O-])c3)nc2N)cc1	inactive
COc1ccccc1C(=O)Nc1nc2nc(-c3ccccc3)cc(=O)n2[nH]1	inactive
Cc1ccc(S(=O)(=O)N(C)c2nc3ccccc3n3c(C(C)C)nnc23)cc1	inactive
CO/N=C(/CS(=O)(=O)c1ccc(Br)cc1)c1ccc(OC)cc1	inactive
O=S(=O)(NC1CCCCC1N1CCCCC1)c1ccc(Cl)cc1 (centres undefined)	inactive
CCCN(CC(=O)Nc1ccc(C(N)=O)cc1)CC(=O)Nc1ccccc1C	inactive
CCCCn1c(N)c(N(CC(C)C)C(=O)c2ccc(-n3c(C)ccc3C)cc2)c(=O)[nH]c1=O	inactive
O=C(COc1ccc(Cl)cc1)NC(=S)Nc1ccccc1N1CCOCC1	-5.65 (active)
O=C(NCCc1c[nH]c2ccccc12)c1cccc(Br)c1	inactive
